Bioassay records (PubChem BioAssay)
Shown are actives, neighbours in structure and some others; about 2.6% of the full set was active somewhere.
Nrf2 activator – qHTS of Nrf2 Activators; AREc32 ARE-luciferase reporter (MCF7-derived line), luminescence, 24 h; Potency, µM (doses to about 46.1 µM), for inactives: at the top dose activation, hits mostly activators; AID 624171, 2012; 410,000 compounds, 0.31% hits; note: potency is the fitted concentration of half-maximal effect; % of control where 0% means no effect; nearly all actives have a fitted effect of over 65% in size
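Luciferase luminescence (Steady-Glo, 30 min at room temperature) served as the read-out of ARE activation in AREc32 cells treated with compounds for 24 hr at 37 deg C.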
TCR activator – Activators of T cell receptors: qHTS campaign; primary human leukocytes, anti-CD3, IL-2 HTRF, 48 h; 330,000 tested, under 10 active; Potency, µM (titrated, usually from 9.22 µM), without a hit: top-dose activation of IL-2 secretion, usual class: activators; note: % of control where 0% means no effect
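Primary human leukocytes were stimulated with a-CD3 beads plus compounds for 48 hr without co-stimulation; secreted IL-2 was quantified by HTRF using a-IL-2-K (europium cryptate) and a-IL-2-d2, excited at 320nm with acceptor emission read at 665nm.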
AT treatment – qHTS Assay for Identifying a Potential Treatment of Ataxia-Telangiectasia; F2112 A-T fibroblasts, KAP-1 phosphorylation AlphaLISA; neocarzinostatin DNA damage 30 min before lysis; 320,000 compounds, 0.19% hits; Potency, µM (doses to about 57.5 µM), without a hit: at the highest dose activation, actives largely listed as activators; note: potency is the fitted concentration of half-maximal effect; % of control where 0% means no effect; nearly all actives have a fitted effect of over 45% in size
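hTERT-immortalized A-T patient fibroblasts (F2112), 500 cells/well in OPTI-MEM, 1% FBS, got compounds for 60 min, then NCS for 30 min at 37C. Lysates were then assayed for phospho-KAP-1 by AlphaLISA (anti-pKAP1 donor, anti-KAP1 acceptor beads), 6 hr at 25C.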
Nrf2 inh – Nrf2 qHTS screen for inhibitors; A549 ARE-Fluc reporter, luciferase luminescence, 18-24 h; Potency, µM (titrated, usually from 46 µM), inactives show at the top dose activity change, negative = inhibition, usual class: inhibitors; 360,000 compounds, 2.1% hits; note: potency is the fitted concentration of half-maximal effect; % is set by controls: 0 for no effect and ±100 for the full control effect; nearly all actives have a fitted effect of over 60% in size
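Nrf2 function is reported as luminescence of an ARE-controlled luciferase in A549 cells. Compounds were tested at several concentrations, and a CellTiter-Fluor read on the same wells flagged cytotoxicity.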
A549 viability – Nrf2 qHTS screen for inhibitors: counterscreen for cytotoxicity; Potency, µM (doses to about 46 µM), for inactives: at the top dose activity change, negative = cytotoxicity, hits mostly inhibitors; 390,000 compounds, 0.16% hits; A549 ARE-Fluc cells, CellTiter-Fluor viability, 18-24 h; note: potency is the fitted concentration of half-maximal effect; % is set by controls: 0 for no effect and ±100 for the full control effect
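Cytotoxicity counterscreen: CellTiter-Fluor fluorescence was measured in A549 ARE_Fluc cells after 18-24 h of compound exposure in a concentration series. The subsequent BugLite luminescent read reports ARE-luciferase activity.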
CCT chaperon mod – High-Throughput Screening for Modulators of Cytosolic Chaperonin Activity; 360,000 compounds, 0.3% hits; AID 651819, 2012; activity change, % (no concentration beside the values), hits read low; purified chaperonin ATPase assay, HTRF ADP detection, 30 min; in the data active = activity change below about -30%; note: % is set by controls: 0 for no effect and ±100 for the full control effect
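Enzyme 40 or 20 nM (batch-dependent) in Tris pH 7.4/KCl/MgCl2/DTT; cpd 76 uM single point; ATP 10 uM; 30 min 37 °C; Transcreener ADP HTRF detection, 30 min RT; ratio 665/615.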
* hit, by the source's call; ? = inconclusive; . = not tested or not shown; [ ] = dose if it differs, or a comment. Unless noted, calls come from the whole dose curve; as a rule, active = well fitted curve in the direction sought with a large enough effect; inconclusive = small, poorly fitted or top-dose-only effect, or another doubt; inactive = no such curve, though single readings can be large; an effect the other way counts as inactive or inconclusive.

SMILES | Nrf2 activator | TCR activator | AT treatment | Nrf2 inh | A549 viability | CCT chaperon mod
Nc1cc(-c2ccc(Br)cc2)nn1Cc1ccccc1 | 3% | 0% | 1% | 10µM* | -11% | 2
CC(=O)N1c2ccc(S(=O)(=O)N3CCOCC3)cc2CC1C (stereo not given) | -1% | 5% | -6% | 12% | 0% | -1
COc1ccc(NS(=O)(=O)c2ccc(N/N=C(\C)c3ccncc3)c([N+](=O)[O-])c2)cc1 | 0% | 8%[46.1 µM] | 8% | 21µM* | ? | -1
Cn1cccc1/C=C1\CCc2ccccc2C1=O | ? | 3% | 3% | ? | 3% | -2
Cc1ccc(-c2nc(CN(C)C3CCOCC3)c(C)o2)s1 | 0% | 1% | -2% | -2% | 4% | -5
CCSC(C)CC1C/C(=N/O)c2c(CC)noc2C1 (stereo not given) | 0% | . | 2% | 23µM* | -5%[1.84 µM] | -2
CN(c1ccccc1)S(=O)(=O)CS(=O)(=O)N(C)c1ccccc1 | 0% | -4% | . | -14% | -1% | -1
CCOC(=O)C(C(C)=O)c1c(Br)c(O)c(O)c2c(C(=O)c3ccc(C)cc3)coc12 (stereo not given) | 23% | . | 4% | 7.3µM* | 8.2µM* | -2
O=C1c2ccccc2C(=O)N1c1cccc2cnccc12 | . | . | . | 10% | 7% | .
Cc1ccc(Cl)cc1N1CCN(C(=O)c2ccc(CS(=O)Cc3ccc(Cl)cc3)o2)CC1 (stereo not given) | -1% | 2% | -2% | ? | -8% | 3
O=C(Nc1cccc(-c2nnc(-c3ccccc3)o2)c1)c1ccc(Br)o1 | 4% | -14% | -16% | 23µM* | ? | 1
[O-]/[N+](=C\c1ccccc1)[C@@H]1CCCC[C@@H]1/[N+]([O-])=C/c1ccccc1 | 0% | 5% | 2% | -6% | -3% | 1
Cc1cccc(NS(=O)(=O)c2ccc3c(c2)CCN3C(=O)C2CCC2)c1 | -1% | . | . | 15µM* | -17% | .
COc1ccc(CCNC(=O)c2cc3c(s2)-c2ccccc2OC3)cc1OC | 0% | . | . | 23µM* | 2% | .
CC(=O)C1=C(O)C(=O)N(c2ccccn2)C1c1ccccc1[N+](=O)[O-] (stereo not given) | 1% | -4% | 5% | -10% | 0% | 1
CCOc1ccccc1Nc1nnc(SCc2nnc(-c3cc(OC)c(OC)c(OC)c3)o2)s1 | 6% | -6%[46.1 µM] | -1% | 16µM* | ? | -3
N#Cc1ccc(OCC(=O)OCC(=O)c2ccc[nH]2)cc1 | -1% | 2% | 5% | -9% | 2% | -1
O=S(=O)(c1ccccc1)N1CCC(O)(CSc2ccccc2)CC1 | 0% | -4% | -3% | ? | -11% | -1
Cc1cc(C)c2oc(-c3cccc(NC(=O)c4cc5ccccc5o4)c3)nc2c1 | 0% | . | . | 4% | -2% | .
Cc1cc(C)nc(NS(=O)(=O)c2ccc(NC(=O)c3cc4c(=O)n5cccc(C)c5nc4n3C)cc2)n1 | 0% | 0% | 11% | 23µM* | -13% | 0
COc1ccc(-n2c(=O)c3sc4ccccc4c3n(CC(=O)N3CCCC3)c2=O)cc1 | -1% | . | . | 0% | -11% | .
COc1c(S(=O)(=O)N2CCN(c3ccc(F)cc3)CC2)ccc(Cl)c1Cl | 0% | -1% | -2% | -18% | 14% | 3
COc1cccc(CNC(=O)C2CCN(S(=O)(=O)c3cccc4nonc34)CC2)c1 | 0% | -4% | 8% | -23% | 3% | -1
O=C1CCC(C(=O)Nc2cccc(S(=O)(=O)Nc3ccccc3F)c2)=NN1 | 2% | 0% | -7% | 26µM* | 2% | -1
CC1(C)CC2CC(C)(CN2S(=O)(=O)c2ccc(C(=O)Nc3cc(S(=O)(=O)N4CCOCC4)ccc3Cl)cc2)C1 (stereo not given) | -1% | 1% | 4% | ? | -4% | -3
SMILES | Nrf2 activator | TCR activator | AT treatment | Nrf2 inh | A549 viability | CCT chaperon mod
CC(=O)c1ccc(NS(=O)(=O)c2ccc(C(C)(C)C)cc2)cc1 | 2% | -1% | 3% | 8.2µM* | -17% | 0
CCC1CN(C(=O)N2CCC(C(=O)NCc3cccc(F)c3)CC2)c2cc(C)ccc2O1 (stereo not given) | 1% | . | . | ? | 3% | .
O=C(C#Cc1ccccc1)c1ccco1 | -2% | 1% | -6% | 21µM* | ? | -1
COc1ccc(CS(=O)(=O)/C(Cl)=C(/Cl)C(=O)Nc2ccc(OC)nc2)cc1 | ? | 2% | . | 16µM* | 21µM* | 0
Clc1cccc(N2CCN(c3ncnc4c3nc3n4CCCCC3)CC2)c1 | 0% | . | . | 13µM* | ? | .
c1ccc(-c2nc(N3CCN(c4ccccc4)CC3)nc(-n3ccnc3)n2)cc1 | 0% | -3% | 4% | 4.6µM* | -24% | -1
CN(C)c1ccc(CN(Cc2ccco2)C(=O)c2ccco2)cc1 | 2% | -1% | -18% | -17% | -2% | 2
CC(=O)c1c(C)[nH]c(C(=O)COc2cc(C)ccc2C(C)C)c1C | 0% | -3% | . | 7.3µM* | -12% | -3
O=C(Cc1ccccc1Nc1c(Cl)cccc1Cl)OCO/N=[N+](\[O-])N1CCCC1 | . | . | . | -4% | -2% | .
C=C(C(=O)Oc1ccccc1C(C)(C)C)c1ccccc1 | . | . | 35µM* | . | . | .
CCN(CC)c1ccc2cc(C(N)=O)c(=N)oc2c1 | 5% | 1% | 28% | ? | -6% | -4
CCc1cccc(C)c1NC(=O)Cn1c(=O)n(-c2cccc(C)c2)c(=O)c2c1c1cc(C)ccc1n2C | 0% | . | . | 12% | 4% | .
CC(C(=O)NCc1ccccc1F)n1ccc2cc(S(=O)(=O)N3CCCC3)ccc21 (stereo not given) | 6% | . | . | -37% | -7% | .
COc1ccc(C(=O)Sc2ccc(Cl)cc2)cc1OC | 6% | 2% | -3% | 21µM* | ? | -4
CC(C)n1cnc2c(Nc3ccc(F)c(Cl)c3)nc(NCCO)nc21 | 11% | -1% | 14% | 18% | -7% | 1
COc1ccccc1C(=O)N1CCN(c2nc3cc(C)cc(C)c3cc2C#N)CC1 | -1% | . | . | . | . | 1
COc1ccc(-c2nc(CN3CCN(C(=O)c4ccco4)CC3)c(C)o2)c(F)c1 | 0% | -4% | -3% | -6% | -3% | -1
